High-throughput results: PubChem, National Center for Advancing Translational Sciences (NCATS)
Sampled rows, rich in hits. Any-hit rate of the full collection: about 17%.
ATXN viability – reduces viability in counter-screen for ATXN expression inhibitors; Potency, µM (series often up to 56.7 µM), hits mostly cytotoxic; S2 cells (HEK-293 line with an ATXN2-luciferase reporter) viability, CellTiter-Fluor protease fluorescence, 24 h; hit rate 0.49% among 400,000; AID 651635; further: nearly all actives have a fitted effect of over 40% in size
DT40 TDP1 no CPT – qHTS for Inhibitors of human tyrosyl-DNA phosphodiesterase 1 (TDP1): qHTS in cells in absence of CPT; Potency, µM (titrated, usually from 46.2 µM), inactives show at the top dose activity change, negative = growth inhibition, hits mostly inhibitors; hit rate 15% among 420,000; DT40 Tdp1-/- hTDP1 cells, no CPT, ATP luminescence, 48 h; further: on the % scale 0 is the no-effect control and ±100 the full control effect; nearly all actives have a fitted effect of over 55% in size
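No-CPT arm: Tdp1-/-;hTDP1 DT40 cells (400/well) plus compounds, incubated ≥48 hr at 37 °C. Readout CellTiter-Glo luminescence.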
TGFb SMAD3 inh – blocks TGF-b signaling; AID 588855; Potency, µM (titrated, usually from 46.1 µM), for the others: top-dose activity, negative = inhibition, usual class: inhibitors; hit rate 1.2% among 410,000; HepG2 CAGA-GFP TGF-b/SMAD3 reporter, GFP fluorescence, 18 h; TGF-beta stimulated, 500 pg/mL final; further: on the % scale 0 is the no-effect control and ±100 the full control effect; nearly all actives have a fitted effect of over 65% in size
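HEPG2 CAGA-GFP reporter cells (1000/well, DMEM with 1% FBS) received compounds, then recombinant TGF-beta at 500 pg/mL final for 18 hours at 37 degrees C. Per-cell GFP summed per well was normalised to unstimulated and stimulated DMSO controls before curve fitting.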
ATXN2 expr inh – ATXN2 expression inhibition; HEK-293 ATXN2-luciferase reporter, luminescence, 24 h; Potency, µM (highest dose often 57 µM), for the others: top-dose activity change, negative = inhibition, actives largely listed as inhibitors; hit rate 0.72% among 360,000; AID 1745845; further: on the % scale 0 is the no-effect control and ±100 the full control effect; nearly all actives have a fitted effect of over 55% in size
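ATXN2-luciferase reporter cells (luciferase flanked by upstream and downstream ATXN2 gene portions) were treated 24 h at 37 °C with compounds at up to 57 uM. SteadyGlo luminescence gave expression; GF-AFC fluorescence gave viability.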
HepG2 tox – kills HepG2 cells in TGF-b inhibitor counter-screen. HepG2 CAGA-GFP viability, ATP luminescence, 18 h. Potency, µM (top dose mostly 46.1 µM), for the others: at the top dose activity change, negative = cytotoxicity, usual class: cytotoxic. hit rate 0.76% among 410,000. AID 588856
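HepG2 CAGA-GFP cells (1000/well, DMEM with 1% FBS) received compound, then TGF-beta at 500 pg/mL final, and were incubated 18 hours at 37 degrees C. Viability was read by CellTiter-Glo luminescence. Media-only wells were set as complete cell-killing and DMSO as no toxicity.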
TDP1 cell CPT – DT40-hTDP1 cell growth loss with CPT; hit rate 12% among 420,000; chicken DT40 Tdp1-/-;hTDP1 cells + 20 nM CPT, ATP luminescence, 48 h; Potency, µM (top dose mostly 46.2 µM), for inactives: top-dose activity change, negative = growth inhibition, most hits filed as inhibitors; further: on the % scale 0 is the no-effect control and ±100 the full control effect; nearly all actives have a fitted effect of over 55% in size
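Cell growth measured by CellTiter-Glo luminescence after a minimum 48 h, 37 C compound exposure with 20 nM CPT in Tdp1-knockout DT40 cells stably expressing hTDP1, seeded 400/well; qHTS titration format.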
Numbers without * were called inactive. The call rests on the fitted dose curve; in most records, active means well fitted curve in the direction sought with a large enough effect; inconclusive means small, poorly fitted or top-dose-only effect, or another doubt; inactive means no such curve, though single readings can be large; an effect the other way counts as inactive or inconclusive. Potency means the concentration at half of the fitted maximal effect.

CSc1ncccc1C(=O)Nc1ccccc1N1CCOCC1 was read as ATXN viability inactive, DT40 TDP1 no CPT 9%, TGFb SMAD3 inh inconclusive, ATXN2 expr inh -12%, HepG2 tox 5% and TDP1 cell CPT -2%.
Cc1ccc2nc(NC(=O)C3CCN(C(=O)c4ccc(F)cc4)CC3)sc2c1 was read as ATXN viability inconclusive, DT40 TDP1 no CPT inconclusive, TGFb SMAD3 inh inconclusive, ATXN2 expr inh -26%, HepG2 tox -24% and TDP1 cell CPT inconclusive.
For COc1ccc(NC(=O)COC(=O)CN2C(=O)C3CC=CCC3C2=O)c([N+](=O)[O-])c1 (stereo not drawn) the results were ATXN viability inactive, DT40 TDP1 no CPT inconclusive, TGFb SMAD3 inh -9%, ATXN2 expr inh 2%, HepG2 tox -3% and TDP1 cell CPT inconclusive.
`NC(=O)CC(NC(=O)c1ccc(Br)cc1)c1ccc(N2CCC(Br)CC2)c([N+](=O)[O-])c1` (stereo not drawn) gave ATXN viability inactive, DT40 TDP1 no CPT 12µM*, TGFb SMAD3 inh inconclusive, ATXN2 expr inh inconclusive, HepG2 tox -3% and TDP1 cell CPT 18µM*.
For CC1CCCN(S(=O)(=O)c2ccc(S(=O)(=O)N3CCCN(Cc4ccccc4)C3)cc2)C1 (stereo not drawn) the results were ATXN viability inactive, DT40 TDP1 no CPT inconclusive, TGFb SMAD3 inh -8%, ATXN2 expr inh -12%, HepG2 tox 13% and TDP1 cell CPT 16µM*.
For Cn1c(=S)c2[nH]c(SCC3CCCO3)nc2n(C)c1=O (stereo not drawn) the results were ATXN viability inactive, DT40 TDP1 no CPT 1.2µM*, TGFb SMAD3 inh inconclusive, ATXN2 expr inh -25%, HepG2 tox 11µM* and TDP1 cell CPT 1.3µM*.
For Cc1sc2nc(CN3CCOCC3)nc(N3CCN(S(=O)(=O)c4ccccc4)CC3)c2c1C the results were ATXN viability inconclusive, DT40 TDP1 no CPT inconclusive, TGFb SMAD3 inh -9%, ATXN2 expr inh 9%, HepG2 tox -3% and TDP1 cell CPT inconclusive.
Screening Cc1cc(NC(=O)CCN2C(=O)C3C4C=CC(C4)C3C2=O)c2ccccc2n1 (stereo not drawn) returned ATXN viability inactive, DT40 TDP1 no CPT 21µM*, TGFb SMAD3 inh -14%, ATXN2 expr inh -9%, HepG2 tox 8% and TDP1 cell CPT inconclusive.
`O=C(Nc1ccc(Cl)c([N+](=O)[O-])c1)ONC1=NCCCCC1` gave ATXN viability inactive, DT40 TDP1 no CPT 13µM*, TGFb SMAD3 inh 6%, ATXN2 expr inh -15%, HepG2 tox -15% and TDP1 cell CPT inconclusive.
`COCC1CCN(C(=O)C2CCC(=O)N(C3CCCCCC3)C2)CC1` (stereo not drawn) gave ATXN viability inactive, DT40 TDP1 no CPT 1%, TGFb SMAD3 inh 4%, ATXN2 expr inh 3%, HepG2 tox -1% and TDP1 cell CPT -20%.
CCc1cccc(C)c1NC(=O)CSc1n[nH]c(-c2ccccc2)n1 was read as DT40 TDP1 no CPT inconclusive, TGFb SMAD3 inh -32%, HepG2 tox -28% and TDP1 cell CPT inconclusive.
CNC(=O)c1c(O)c2cccc3c2n(c1=O)CCC3 was read as ATXN viability inactive, DT40 TDP1 no CPT inconclusive, TGFb SMAD3 inh 1%, ATXN2 expr inh -15%, HepG2 tox 0% and TDP1 cell CPT -24%.
COCCCNC(=O)c1ccc2c(c1)N=C(C)c1c(C)ccc(C)c1S2 was read as ATXN viability inconclusive, TGFb SMAD3 inh inconclusive, ATXN2 expr inh 23% and HepG2 tox -29%.
For O=C(NC(=S)Nc1cccc(Cl)c1N1CCCC1)c1ccc(-c2cccc([N+](=O)[O-])c2)o1 the results were ATXN viability inactive, DT40 TDP1 no CPT inconclusive, TGFb SMAD3 inh -12%, ATXN2 expr inh 2%, HepG2 tox -29% and TDP1 cell CPT inconclusive.
For O=C(CN1CCN(S(=O)(=O)c2ccccc2)CC1)Nc1ccc2c(c1)CCC2 the results were ATXN viability inactive, DT40 TDP1 no CPT 15µM*, TGFb SMAD3 inh -3%, ATXN2 expr inh -28%, HepG2 tox 22% and TDP1 cell CPT inconclusive.
`C[C@H]1CN(S(=O)C(C)(C)C)[C@H](CCO)/C1=C\CCO` (stereo partly drawn) gave ATXN viability inactive, DT40 TDP1 no CPT 9%, TGFb SMAD3 inh 14%, ATXN2 expr inh 0%, HepG2 tox -1% and TDP1 cell CPT 26%.
Screening COc1ccc2sc3cccc(NCCN(C)C)c3c(=O)c2c1 returned ATXN viability inactive, DT40 TDP1 no CPT 10µM*, TGFb SMAD3 inh inconclusive, ATXN2 expr inh -8%, HepG2 tox 3% and TDP1 cell CPT 13µM*.
For COc1cc(OC)c(N(C)C(=O)Cn2ncc3c(=O)oc4ccccc4c32)cc1Cl the results were ATXN viability inactive, DT40 TDP1 no CPT 13%, TGFb SMAD3 inh -3%, ATXN2 expr inh -2%, HepG2 tox -10% and TDP1 cell CPT 8%.
`O=C(Nc1cccc([N+](=O)[O-])c1)c1ccncc1` gave ATXN viability inactive, DT40 TDP1 no CPT -20%, TGFb SMAD3 inh inconclusive, ATXN2 expr inh 5%, HepG2 tox -10% and TDP1 cell CPT 0%.
For COc1cc(CNC(=O)c2cc(-c3cc(F)ccc3OCC3CCCO3)n[nH]2)cc(OC)c1 (stereo not drawn) the results were ATXN viability inactive, DT40 TDP1 no CPT 21µM*, TGFb SMAD3 inh -9%, ATXN2 expr inh -7%, HepG2 tox -21% and TDP1 cell CPT inconclusive.
For O=C(O)c1ccc(NC2=C(Cl)C(=O)c3ccccc3C2=O)cc1 the results were ATXN viability 10µM*, DT40 TDP1 no CPT 13µM*, TGFb SMAD3 inh inconclusive, ATXN2 expr inh 4.5µM*, HepG2 tox -23% and TDP1 cell CPT 15µM*.
COc1cc(/C=N\NC(=O)CNC(=O)C2COc3ccccc3O2)ccc1O (stereo not drawn) was read as ATXN viability inactive, DT40 TDP1 no CPT -2%, TGFb SMAD3 inh 8%, ATXN2 expr inh 3%, HepG2 tox 1% and TDP1 cell CPT inconclusive.
CCc1nc2ccc(C(=O)NCCCN3CCN(c4ccccc4F)CC3)cc2nc1CC was read as ATXN viability inactive, DT40 TDP1 no CPT 23µM*, TGFb SMAD3 inh -14%, ATXN2 expr inh -13%, HepG2 tox -18% and TDP1 cell CPT inconclusive.
Screening CCN1CCN(CCCNC(=O)c2cc3c(=O)n(C)c4ccccc4c3s2)CC1 returned ATXN viability inconclusive, DT40 TDP1 no CPT 10µM*, TGFb SMAD3 inh 63%, ATXN2 expr inh inconclusive, HepG2 tox -35% and TDP1 cell CPT inconclusive.
O=C(CCCCCn1c(=O)c2sccc2n(CC(=O)Nc2cccc(Cl)c2)c1=O)NCc1ccc2c(c1)OCO2 was read as DT40 TDP1 no CPT 15µM*, TGFb SMAD3 inh inconclusive, HepG2 tox -23% and TDP1 cell CPT inconclusive.
Screening CC(=O)N1CCN(c2ccc([N+](=O)[O-])c(-n3nc(C)cc3C)c2)CC1 returned ATXN viability inactive, DT40 TDP1 no CPT -3%, TGFb SMAD3 inh 23%, ATXN2 expr inh 20%, HepG2 tox 0% and TDP1 cell CPT -6%.
